High-throughput results as filed in PubChem BioAssay.
Only some compounds are listed: those with a hit (about 21% of all), similar ones and a draw of the others.
Shiga toxin inh = Shiga toxin inhibition; Vero cells, Shiga toxin protein synthesis inhibition reporter; inhibition, % at 38.7 µM; AID 2315; actives 9.2% (n = 290,000); in the data active means inhibition mostly above about 28%, no sharp cut-off; inactive means mostly below about 43%; further: 0% is about no effect
HCV inhibitor = blocks hepatitis C virus; actives 3.4% (n = 340,000); Potency, µM (highest dose often 41.8 µM), for the others: at the highest dose activity change, negative = inhibition, usual class: inhibitors; Huh7.5.1 HCVcc-Cre infection, luciferase reporter, 44 h; further: potency means the concentration at half of the fitted maximal effect; on the % scale 0 is the no-effect control and ±100 the full control effect
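Compounds are dispensed onto cells plated 4 h earlier at 1,000 per well, with HCVcc-Cre virus (about 0.5 moi) added next. Following 44 h of culture, luminescent signal is measured for 15 sec after 15 min with substrate at room temperature.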
Pf growth 48h = P. falciparum growth inhibition at 48 hours (one generation); P. falciparum luciferase growth in erythrocytes, 48 h; actives 5.9% (n = 310,000); AID 504832; Potency, µM (top dose mostly 28.7 µM), for inactives: top-dose activity change, negative = inhibition, hits mostly inhibitors; further: potency means the concentration at half of the fitted maximal effect; on the % scale 0 is the no-effect control and ±100 the full control effect
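Here the parasites carry a stable luciferase gene and grow inside erythrocytes in Albumax-based RPMI medium with compound for one erythrocytic cycle. Activity is scored as loss of luminescent signal.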
Pf growth 96h = P. falciparum growth inhibition at 96 hours | Potency, µM (series often up to 28.7 µM), for the others: at the top dose activity change, negative = inhibition, usual class: inhibitors | P. falciparum luciferase reporter growth, 96 h | actives 6.9% (n = 320,000); further: potency means the concentration at half of the fitted maximal effect; on the % scale 0 is the no-effect control and ±100 the full control effect
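Plates of compound plus infected erythrocytes (2% hematocrit, 0.05% parasitemia final) incubate 96 hours, 37 C, 5% CO2. Detection reagent added; reduced luminescence from the parasites' luciferase reporter flags inhibition.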
HCMV inh = blocks human cytomegalovirus replication; actives 4.5% (n = 410,000); activity change, negative = inhibition, % at 57.5 µM; HFF cells, HCMV-luciferase reporter, 72 h; active compounds read low; AID 1259415; in the data active means activity change below about -60%; inconclusive means no clear call, values can overlap the other calls; inactive means above about -39%; further: on the % scale 0 is the no-effect control and ±100 the full control effect
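Two compound doses tested in HFFs infected with HCMV-luciferase, MOI 1 PFU/cell, 72 h at 37C. Lysate luminescence read with OneGlo; data normalized against buffer-only and 10uM Salinomycin inhibitor controls.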
Cycloheximide cs = affects cycloheximide protein synthesis inhibition readout, counter-screen | actives 12% (n = 300,000) | max response, % | cell reporter, cycloheximide protein synthesis inhibition counterscreen; in the data active means max response mostly above about 13%, no sharp cut-off; inactive means mostly below about 14%; further: read at 38.3 µM for the half of the compounds with a filed dose; 0% is about no effect
Starred values were filed as active, the others as inactive; [ ] = dose if it differs, or a comment. Unless noted, the call rests on the fitted dose curve; in most records, active means well fitted inhibition curve with a large enough effect; inconclusive means small, poorly fitted or top-dose-only effect, or another doubt; inactive means no such curve, though single readings can be large or run the other way.

What do the screens show for `Cc1ccccc1-n1ncc2c1CC(C)(C)CC2NC(=O)C1CCC1` (centres undefined)?
Shiga toxin inh: -2.2; HCV inhibitor: 5.6%; Pf growth 48h: inconclusive; Pf growth 96h: 14.3%; HCMV inh: -29.3; Cycloheximide cs: 17.6

How did CCCCNc1nc2c(S(=O)(=O)c3ccc(Br)cc3)nnn2c2ccsc12 do in these assays?
HCMV inh: 17.6

How did CCCSc1nc(=S)n(Cc2ccccc2)c(C)c1C(C)=O do in these assays?
Shiga toxin inh: -7.4; HCV inhibitor: -9.5%; Pf growth 48h: 9.6%[5.75 µM]; Pf growth 96h: 6.8%; HCMV inh: -23.2; Cycloheximide cs: 2.1

Results for CC(=O)Oc1ccc(Cl)cc1/C=C/c1ccc2ccccc2n1 ?
Shiga toxin inh: 75.8*; HCV inhibitor: 7.94µM*; Pf growth 48h: 2.62µM*; Pf growth 96h: inconclusive; HCMV inh: 95.9; Cycloheximide cs: 37.4*

How did CCn1c(SCC(=O)Nc2ccc3[nH]c(=O)[nH]c3c2)nc2ccccc21 do in these assays?
HCV inhibitor: -15.1%; Pf growth 48h: 17.4%; Pf growth 96h: -15.8%; HCMV inh: 27.2

What do the screens show for `O=C(Nc1ccc(S(=O)(=O)N2CCCC2)cc1)c1ccc(OCC2CCCO2)cc1` (centres undefined)?
Shiga toxin inh: 26.0; HCV inhibitor: 11.2µM*; Pf growth 48h: inconclusive; Pf growth 96h: inconclusive; HCMV inh: -87.8*; Cycloheximide cs: 10.6

What do the screens show for `Cc1cccc(OCC(=O)N2CCN(C(=O)c3ccc([N+](=O)[O-])cc3)CC2)c1`?
Shiga toxin inh: -14.3; HCV inhibitor: -6.5%; Pf growth 48h: 8.3%; Pf growth 96h: -6.7%; HCMV inh: -60.9*; Cycloheximide cs: -0.5

How did COc1ccc2[nH]c3c(c2c1)CCN1C(=O)C(CC(=O)NCCCn2ccnc2)C[C@H](C(=O)N2CCCCC2)[C@@]31CCc1ccccc1 (some centres undefined) do in these assays?
HCV inhibitor: 7.7%; HCMV inh: -8.0

How did Cc1ccccc1-c1nc(NCC2CC2)nc2ccsc12 do in these assays?
HCMV inh: -4.8

How did COc1cc(O)ccc1/C=N/NC(=O)c1ccc([N+](=O)[O-])cc1 do in these assays?
Shiga toxin inh: -4.0; HCV inhibitor: -2.5%; Pf growth 48h: inactive; Pf growth 96h: 0.0%; HCMV inh: -16.0; Cycloheximide cs: 4.4

Results for CCc1ccc(NC(=O)C(CC)n2c(=O)c(-c3ccccc3NC(C)=O)nc3ccccc32)cc1 (centres undefined) ?
HCMV inh: -90.9*

How did CC1=C(c2ccc(C)cc2)S(=O)(=O)N(Cc2ccc(C(=O)NCc3cccc(C)c3)cc2)C1=O do in these assays?
HCMV inh: 54.1

Results for O=C(COc1ccc(Cl)cc1)Nc1ccccc1C(=O)OCc1cc(=O)n2ccsc2n1 ?
HCMV inh: 89.1

Results for Nc1nonc1C(=O)N/N=C/c1cccc([N+](=O)[O-])c1 ?
Shiga toxin inh: active; HCV inhibitor: 3.5%; Pf growth 48h: -9.2%; Pf growth 96h: 20.8%; HCMV inh: 21.2; Cycloheximide cs: 27.4*

What do the screens show for `CN(C)CCNC(=O)c1cccc(-c2cnc3c(NC=O)cc(-c4cc(F)c(F)c(F)c4)cn23)c1`?
HCMV inh: -75.5*

Results for O=C(NCCc1ccccc1)C(=O)c1c(-c2ccccc2)[nH]c2ccccc12 ?
Shiga toxin inh: -16.7; HCV inhibitor: inconclusive; Pf growth 48h: -29.1%; Pf growth 96h: 5.22µM*; HCMV inh: -10.1; Cycloheximide cs: -2.8

How did Cc1cccc(Cn2cc3c(=O)n(CC(=O)Nc4c(C)cccc4C)nc-3c3cc(F)ccc32)c1 do in these assays?
HCMV inh: 5.1

What do the screens show for `CN(CC(=O)Nc1ccccc1Br)CC(=O)Nc1ccccc1C(F)(F)F`?
Shiga toxin inh: -1.7; HCV inhibitor: 22.0%; Pf growth 48h: 11.4%; Pf growth 96h: 11.8%; HCMV inh: 1.2; Cycloheximide cs: 0.2
